Molecules are shown by their SMILES. Out of some 60,000 compounds screened, about 65 (0.1%) were called active. The call rests on the fitted dose curve; in most records, active means well fitted inhibition curve with a large enough effect; inconclusive means small, poorly fitted or top-dose-only effect; inactive means no such curve, though single readings can be large or run the other way. The entries come from a sample that favours actives as a whole. Entries that show only a call come without a potency.

The text below walks through data of PubChem BioAssay AID927 (National Center for Advancing Translational Sciences (NCATS), 2007).
Potency means the concentration at half of the fitted maximal effect.

Ubiquitin carboxyl-terminal hydrolase 2 (Homo sapiens), sequence (O75604 whole entry, looked up): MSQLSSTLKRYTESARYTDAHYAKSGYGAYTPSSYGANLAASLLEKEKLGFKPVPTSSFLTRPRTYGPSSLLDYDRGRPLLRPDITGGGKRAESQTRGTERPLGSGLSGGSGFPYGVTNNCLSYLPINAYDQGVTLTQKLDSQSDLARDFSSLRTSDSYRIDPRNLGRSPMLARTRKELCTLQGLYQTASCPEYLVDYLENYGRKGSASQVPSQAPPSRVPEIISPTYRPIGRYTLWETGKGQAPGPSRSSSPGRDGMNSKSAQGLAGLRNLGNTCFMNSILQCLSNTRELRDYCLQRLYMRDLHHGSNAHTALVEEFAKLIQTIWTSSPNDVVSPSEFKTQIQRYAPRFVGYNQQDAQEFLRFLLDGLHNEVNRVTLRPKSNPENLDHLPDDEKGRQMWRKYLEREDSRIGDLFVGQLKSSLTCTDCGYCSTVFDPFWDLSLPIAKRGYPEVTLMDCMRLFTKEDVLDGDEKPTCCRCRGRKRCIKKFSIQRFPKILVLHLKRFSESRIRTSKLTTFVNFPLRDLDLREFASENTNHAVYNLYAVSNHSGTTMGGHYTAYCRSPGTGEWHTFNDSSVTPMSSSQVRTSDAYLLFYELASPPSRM

This experiment has as its target Ubiquitin carboxyl-terminal hydrolase 2 (Homo sapiens) (UniProt O75604). The experiment can be described thus: qHTS Assay for Inhibitors of Ubiquitin-specific Protease USP2a. Further: nearly all actives have a fitted effect of over 60% in size. The following applies: USP2a enzymatic assay; Potency: qHTS inhibition; series mostly up to 38.3 µM. From the text: NIH Molecular Libraries Screening Centers Network [MLSCN]
NIH Chemical Genomics Center [NCGC]
PI Name: Nicholson, Ben. Progenra Inc, Malvern, PA
Homeostasis of cellular proteins is maintained through a combination of synthesis and degradation. The pathway that accounts for the majority of protein degradation is the ubiquitin-proteasomal pathway. Ubiquitin (Ub) is highly conserved in all cells and the generation of a multi-Ub chain typically targets proteins for degradation by the proteasome. However, ubiquitination is highly reversible and dynamic. Deubiquitination, the reverse process, is catalyzed through the action of enzymes referred to as isopeptidases or deubiquitinating enzymes (DUBs). This group of enzymes is collectively responsible for maintaining adequate pools of free ubiquitin and regulating the ubiquitination status of cellular proteins. The class of DUBs referred to as the ubiquitin-specific proteases (USP) family functions endoproteolytically to cleave Ub chains from a wide range of protein substrates. USP2a deubiquitinates fatty acid synthase (FASN) which has recently been identified as an emerging oncology target. To identify inhibitors of USP2a a cell-free assay was employed.
The reporter enzyme chosen is phospholipase A2 (PLA2), which has an absolute requirement for a free amino terminus. Thus, fusion of a UBL to the N-terminus of PLA2 inactivates PLA2. When the UBL-PLA2 reporter enzyme is cleaved by USP2, the activated reporter can subsequently act on its substrate, which is the commercially available NBD C6-HPC (Invitrogen). Thus, this coupled assay gives a fluorescent read-out, which is generated through the cleavage of the PLA2 reporter enzyme. The assay, developed by Progenra, Inc. uses Ub-PLA2 and USP2a at near equal and low (nM) amounts and has been licensed for sale by LifeSensors, Inc. as the Ub-IsoPro1 kit.
NCGC Assay Protocol Summary:
The assay buffer, prepared fresh at the day of the assay, contains 20mM Tris-HCl pH 8.0, 2mM CaCl2, 2mM beta-Mercaptoethanol, 0.1% DMSO. 3ul of 40nM (20nM final) USP2 core, which is stored on ice, is dispensed into a medium-binding black solid Kalypsys 1,536 well plate using the Kalypsys dispenser. The assay plate is then pinned with 23nL compound with the Kalypsys pintool in columns 5-48. The controls are pinned as follows: column 1&2 two-fold dilutions of 2M NEM in duplicate; column 3 DMSO; column 4 2M NEM (final concentration 38.2mM). The assay plate is incubated at RT for 30min. Subsequently, 3uL of 40nM (20nM final) Ub-PLA2 and 40uM (20uM final) NBD C6-HPC (stored on ice and protected from light) were dispensed into the plate using the Kalypsys dispenser. Plates were read immediately (0 Hour) on an Envision (Perkin Elmer) plate reader using the following wavelengths Ex 460nm /Em 535nm. Then, the assay plates were incubated for 2.5 hours and read again on the Envision using the same settings
Data were normalized to the to AC100 inhibition (NEM). Concentration-response curves were fitted to the normalized data and the concentration-response curves were then classified based on curve quality (r2), response magnitude and degree of measured activity. The time zero reading was used to flag fluorescence artifacts.
Keywords: ubiquitination, deubiquitination, proteases, profluorescent, MLSMR, MLSCN, NIH Roadmap, qHTS, NCGC
As for `Clc1ccc(C(c2ccc(Cl)cc2)n2cc[n+](C[C@@H](OCc3ccc(Cl)cc3Cl)c3ccc(Cl)cc3Cl)c2)cc1`, the Potency was 25.1 µM (active).

On to `C=CCSSCC=C`, for which the Potency result was “inactive”.

Consider `COC1CC(OC2CC[C@@]3(C=O)C4CC[C@]5(C)C(C6=CC(=O)OC6)CC[C@@]5(O)C4CC[C@]3(O)C2)OC(C)C1O` (stereo not given in full), for which the Potency entry is “inactive”.

Take `COc1ccc(C2Oc3c(I)c(OC)cc(OC)c3CC2O)cc1OC` (stereo not given): the Potency entry was “inactive”.

Regarding `COc1cc2c(cc1OC)[C@@H]1C(=O)c3ccc(O)c(CC=C(C)C)c3OC1CO2` (stereo not given in full), the Potency result was “inactive”.
